GDH-TPI counter-1 = GDH-TPI coupling enzyme inhibitors, primary screen, artefact control for M. tuberculosis FBA inhibitor project, biochemical, absorbance, full deck. GDH-TPI coupled enzyme counterscreen, NADH absorbance. inhibition, % at 4.8 µM. actives 1.2% (n = 360,000). AID 588335, 2011; in the data active = inhibition above about 30%
UGM FP inh = M. tuberculosis UGM enzyme inhibitors, primary screen, biochemical, fluorescence polarization, single point | actives 0.06% (n = 320,000) | inhibition, % at 10 µM | AID 504406, 2011 | purified UGM, fluorescence polarization probe displacement | UDP-galactopyranose mutase (Mycobacterium tuberculosis (strain ATCC 25618 / H37Rv)), …; in the data active = inhibition above about 10%, passing the limit was not always enough
Mtb FBA inh = Mtb FBA enzyme inhibitors, primary screen, biochemical, fluorescence, strain H37Rv; actives 2.3% (n = 360,000); AID 588726, 2011; purified M. tuberculosis FBA, fluorescence read-out; Fructose-bisphosphate aldolase (Mycobacterium tuberculosis (strain ATCC 25618 / H37Rv)), …; inhibition, % at 1 µM
Rv3671c protease = Rv3671c serine protease inhibitors, primary screen, biochemical, fluorescence polarization, M. tuberculosis H37Rv | actives 0.048% (n = 320,000) | P9WHR9 | inhibition, % at 5.96 µM; in the data active = inhibition above about 38%;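 note: extracellular domain of Rv3671c used as enzyme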
RecA intein inh = Mtb RecA intein splicing inhibitors, primary screen, biochemical, fluorescence, HTS | cell-free RecA intein splicing | Protein RecA (Mycobacterium tuberculosis (strain ATCC 25618 / H37Rv)), P9WHJ3 | inhibition, % (test concentration not listed) | actives 0.75% (n = 290,000); in the data active = inhibition above about 30%
Target sequence (P9WHJ3 whole entry, looked up): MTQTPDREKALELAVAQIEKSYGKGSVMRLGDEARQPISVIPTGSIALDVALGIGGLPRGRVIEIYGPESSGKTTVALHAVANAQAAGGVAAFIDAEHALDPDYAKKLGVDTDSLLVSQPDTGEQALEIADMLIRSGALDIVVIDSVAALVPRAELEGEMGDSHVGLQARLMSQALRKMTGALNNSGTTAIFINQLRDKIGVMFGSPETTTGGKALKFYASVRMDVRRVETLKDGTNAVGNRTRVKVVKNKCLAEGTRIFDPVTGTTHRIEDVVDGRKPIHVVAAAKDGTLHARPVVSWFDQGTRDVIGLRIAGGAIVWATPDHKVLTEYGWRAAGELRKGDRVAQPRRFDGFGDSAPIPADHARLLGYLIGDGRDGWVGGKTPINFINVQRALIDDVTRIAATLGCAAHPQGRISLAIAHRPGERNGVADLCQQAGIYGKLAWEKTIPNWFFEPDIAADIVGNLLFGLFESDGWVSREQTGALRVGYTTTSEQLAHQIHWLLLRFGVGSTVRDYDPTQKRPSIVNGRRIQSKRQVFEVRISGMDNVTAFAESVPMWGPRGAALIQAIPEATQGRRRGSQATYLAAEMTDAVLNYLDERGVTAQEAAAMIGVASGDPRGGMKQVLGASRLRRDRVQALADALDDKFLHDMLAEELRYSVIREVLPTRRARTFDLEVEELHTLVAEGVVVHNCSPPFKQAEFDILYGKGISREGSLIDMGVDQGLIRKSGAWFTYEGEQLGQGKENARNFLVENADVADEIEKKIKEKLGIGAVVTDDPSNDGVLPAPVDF
BH1578 lux ind = inducers of Vibrio cholerae quorum light production without autoinducers, primary screen, BH1578 luxS cqsA deficient, single point; V. cholerae BH1578 lux reporter, luminescence, 6 h; actives 0.16% (n = 350,000); activation, % at 18.7 µM; in the data active = activation mostly above about 9.7%, no sharp cut-off
Mtb FBA inh conf = M. tuberculosis aldolase blockers, biochemical, fluorescence, strain H37Rv, confirmation. inhibition, % at 1 µM. purified M. tuberculosis FBA, fluorescence read-out. shares compounds with Mtb FBA inh. actives 78% (n = 5,600). AID 651616, 2012
GDH-TPI counter-2 = GDH-TPI coupling enzyme inhibitors, artefact control for M. tuberculosis FBA inhibitor project, biochemical, fluorescence, high throughput; shares compounds with Mtb FBA inh; GDH-TPI coupled enzyme counterscreen; inhibition, % at 1 µM; actives 81% (n = 5,600); in the data active = inhibition above about 10%
Of the large screens only hits and unclear results are named; the others gave an inactive call (follow-up assays come after a bar, where shown). Most compounds without a hit are left out; they make up all but 4.1% or so of the library. Cut-off read from the data, not from the text of the source, unless noted: active = inhibition above about 27%; inactive = the rest.

CCCn1c(-c2ccc(OC)cc2)nc2nc3ccccc3nc21	GDH-TPI counter-1 43.1, Mtb FBA inh 42.2 | Mtb FBA inh conf 97.7 | GDH-TPI counter-2 79.2
Cc1ccc(S(=O)(=O)c2cc3c(=O)n4ccccc4nc3n(CC3CCCO3)c2=N)cc1C (stereo unspecified)	Mtb FBA inh 36.6 | Mtb FBA inh conf 91.8 | GDH-TPI counter-2 63.1
O=c1c2ccccc2[nH]c2ccc(O)cc12	Mtb FBA inh 28 | Mtb FBA inh conf active | GDH-TPI counter-2 active
COc1cc2c(cc1NC(=S)Nc1cccc3ccccc13)oc1ccccc12	Mtb FBA inh 105 | Mtb FBA inh conf active | GDH-TPI counter-2 187
N=c1c(S(=O)(=O)c2ccccc2)cc2c(=O)n3ccccc3nc2n1Cc1ccco1	Mtb FBA inh 63.6 | Mtb FBA inh conf 133.8 | GDH-TPI counter-2 96.6
CCOC(=O)c1c(NC(=O)CSc2nc3cc(Cl)ccc3s2)sc(C(C)=O)c1C	none (no result: GDH-TPI counter-1, Mtb FBA inh, BH1578 lux ind)
CC1(C)Oc2ccc3ccc(=O)oc3c2[C@@H](O)[C@@H]1O	Mtb FBA inh 59 (no result: RecA intein inh) | Mtb FBA inh conf 38 | GDH-TPI counter-2 27
Cc1ccc(S(=O)(=O)NN=Cc2c(O)ccc3ccccc23)cc1	none (no result: UGM FP inh, Rv3671c protease, RecA intein inh)
Cc1cccc(C2=NN(c3ccccc3)[C@H](CO)[C@H]2c2ccc(F)cc2)c1	Mtb FBA inh 62.6 (no result: UGM FP inh, Rv3671c protease, RecA intein inh) | Mtb FBA inh conf 91.2 | GDH-TPI counter-2 60.7
COc1ccc(CNC(=O)COc2cc3c(c4oc(=O)cc(C)c24)CCC(C)(C)O3)cc1OC	Mtb FBA inh 39.1 | Mtb FBA inh conf 54.2 | GDH-TPI counter-2 38.2
O=C(CSC1=NS(=O)(=O)c2ccccc2N1)Nc1nccs1	none
N=c1c(C(=O)NCC2CCCO2)cc2c(=O)n3ccccc3nc2n1Cc1ccco1 (stereo unspecified)	Mtb FBA inh 27.6 (no result: RecA intein inh) | Mtb FBA inh conf active | GDH-TPI counter-2 191.5
O=S(=O)(c1cccc(-c2n[nH]c(=S)n2-c2ccc(OC(F)(F)F)cc2)c1)N1CCOCC1	none (no result: RecA intein inh)
Cn1c(=O)c(-c2ccccc2)nc2ccccc21	Mtb FBA inh 44 | Mtb FBA inh conf 59 | GDH-TPI counter-2 39
O=C(O)c1c2c(nc3ccc(S(=O)(=O)N4CCC(C(=O)NCc5ccccc5Cl)CC4)cc13)CCCC2	none
CCc1cc(=O)oc2c(C)c(OCC(=O)NCC3CCC(C(=O)O)CC3)ccc12 (stereo unspecified)	none
Cc1ccc(-c2nnc(Cc3ccc(Cl)cc3)o2)cc1	none
COc1cccc(CN2CCN(Cc3cccc(Oc4ccccc4)c3)CC2)c1OC	Mtb FBA inh 37.4 | Mtb FBA inh conf inactive | GDH-TPI counter-2 inactive
O=C(COc1ccc(Cl)cc1)NNC(=O)c1ccc2c(=O)n3c(nc2c1)CCC3	none
CCOC(=O)c1oc2cc(OCC(N)=O)ccc2c(=O)c1-c1ccc(OC)c(OC)c1	none
Cc1cc(C)n2nc(SCC(=O)N3CCCCC3C)nc2n1 (stereo unspecified)	none (no result: RecA intein inh)
Cc1ccccc1NS(=O)(=O)c1cc2c3c(c1)C(C)C(=O)N3CCC2 (stereo unspecified)	none
COC(=O)c1ccc2cc(C)cc(C)c2n1	Mtb FBA inh 58.8 (no result: GDH-TPI counter-1, UGM FP inh, Rv3671c protease, RecA intein inh, BH1578 lux ind) | Mtb FBA inh conf inactive | GDH-TPI counter-2 14.7
COC(=O)C1OC2(OC1C(=O)OC)c1ccccc1-c1ccccc12 (stereo unspecified)	none
CC1(C)Oc2ccc3ccc(=O)oc3c2/C(=C/NNC(N)=S)C1=O	Mtb FBA inh 28 | Mtb FBA inh conf active | GDH-TPI counter-2 197
COc1ccc(C2Nc3ccccc3C(=O)N2Cc2ccccc2)cc1CN1CCOCC1 (stereo unspecified)	Mtb FBA inh 96.8 (no result: RecA intein inh) | Mtb FBA inh conf 57.9 | GDH-TPI counter-2 50.3
Cc1ccc(NC(=O)CN(C)C(=O)c2cc(-c3ccco3)nc3ccccc23)cc1	none
Cc1ccc2nc(-c3ccccc3)c(Cc3ccccc3C(F)(F)F)n2c1	none (no result: GDH-TPI counter-1, UGM FP inh, Rv3671c protease, RecA intein inh, BH1578 lux ind)
COc1ccc(-n2c(C)cc(C=O)c2C)cc1Cl	none
CCOC(=O)C/C(C)=N\Nc1nc(-c2ccccc2)cs1	Mtb FBA inh 69 | Mtb FBA inh conf 54 | GDH-TPI counter-2 42
Cc1cccc(C2=NN(c3ccccc3)[C@H](CO)[C@H]2c2ccc(Cl)cc2)c1	Mtb FBA inh 55.0 (no result: UGM FP inh, Rv3671c protease, RecA intein inh) | Mtb FBA inh conf inactive | GDH-TPI counter-2 inactive
Cc1c(O)ccc2c(CN3CCN(CCO)CC3)cc(=O)oc12	Mtb FBA inh 74 | Mtb FBA inh conf 69 | GDH-TPI counter-2 63
CC1CCCC(NC(=O)CCNC(=O)c2ccc(Br)cc2)C1C (stereo unspecified)	none
CN(CC(=O)Nc1ccc(F)cc1)C(=O)c1cc(-c2ccco2)nc2ccccc12	Mtb FBA inh 30.0 | Mtb FBA inh conf active | GDH-TPI counter-2 active
NC(=O)c1ccsc1NC(=O)COC(=O)CCc1ccccc1	none (no result: UGM FP inh, Rv3671c protease, RecA intein inh)
O=C(NCCO)c1cccc(-c2cccc3nncn23)c1	Mtb FBA inh 75 (no result: UGM FP inh, Rv3671c protease, RecA intein inh) | Mtb FBA inh conf 72 | GDH-TPI counter-2 42
COc1ccc([C@H]2CC(=O)C=C(c3ccc(F)cc3OCc3ccccc3)C2)cc1OC	none (no result: RecA intein inh)
O=C(O)c1c(-c2ccccc2)c2oc3ccccc3c2[nH]c1=O	Mtb FBA inh 107.9 | Mtb FBA inh conf 89.7 | GDH-TPI counter-2 70.4
Cc1c(O)ccc2c3c(c(=O)oc12)CCC(C)C3 (stereo unspecified)	Mtb FBA inh 103 | Mtb FBA inh conf active | GDH-TPI counter-2 active
COc1cccc(-c2nc(-c3ccccc3)c(-c3ccccc3)[nH]2)c1OCC(=O)O	Mtb FBA inh 84 (no result: Rv3671c protease) | Mtb FBA inh conf 70 | GDH-TPI counter-2 54
Cc1cc2c(c(=O)n1C1CC1)C(c1cccc(Cl)c1)C(C#N)=C(N)O2 (stereo unspecified)	none (no result: BH1578 lux ind)
CCOC(=O)C1CCCN(C(=O)c2ccc3nc(-c4ccccc4)c(-c4ccccc4)nc3c2)C1 (stereo unspecified)	Mtb FBA inh 36.2 | Mtb FBA inh conf inactive | GDH-TPI counter-2 inactive
O=[N+]([O-])c1cccc(-c2nnc(-c3ccc4c(c3)OCO4)o2)c1	none
Cc1nc2c(=O)[nH]c(=S)[nH]c2[nH]c1=O	none (no result: UGM FP inh, Rv3671c protease, RecA intein inh)
COc1ccc(C2Nc3ccccc3C(=O)N2c2ccc(C)cc2)cc1COc1ccccn1 (stereo unspecified)	Mtb FBA inh 34.1 | Mtb FBA inh conf active | GDH-TPI counter-2 active
CCCCN(C)C(=O)c1cn(-c2cccc(OC)c2)c(=O)c2ccccc12	none
CCOc1ccc(N2C(=O)C(Cl)=C(N3CCOCC3)C2=O)cc1	none (no result: RecA intein inh)
COc1cc(S(=O)(=O)NCc2ccncc2)ccc1Br	none
